In PubChem BioAssay (NCI):
The panel holds about 83,000 compounds, 20% with a hit somewhere; the sample as a whole holds those more often.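 Each cell line was grown in a 96-well plate and treated with one concentration of compound for 48 hours. Values below 10 were considered active.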 Values without a mark were called inactive. The source made the active and inactive calls.

How the values were obtained:
Test in all cases: NCI-60 one-dose screen, 48 h (100 = growth as untreated, 0 = no growth, -100 = all killed)
HCT-15 colon = settings: 10 µM unless noted
HT29 colon = settings: 10 µM unless noted
SNB-75 CNS = settings: 10 µM unless noted
SNB-19 CNS = settings: 10 µM unless noted
U251 CNS = settings: 10 µM unless noted
PC-3 prostate = settings: 10 µM unless noted
SK-MEL-5 melanoma = settings: 10 µM unless noted
UACC-62 melanoma = settings: 10 µM unless noted
LOX IMVI melanoma = settings: 10 µM unless noted
SK-MEL-28 melanoma = settings: 10 µM unless noted
SK-MEL-2 melanoma = settings: 10 µM unless noted
EKVX NSCLC = settings: 10 µM unless noted
SN12C renal = settings: 10 µM unless noted
UO-31 renal = settings: 10 µM unless noted
TK-10 renal = settings: 10 µM unless noted
ACHN renal = settings: 10 µM unless noted
CAKI-1 renal = settings: 10 µM unless noted
CCRF-CEM leukemia = settings: 10 µM unless noted
HL-60(TB) leukemia = settings: 10 µM unless noted
A498 renal = settings: 10 µM

| Structure (SMILES) | growth (HCT-15 colon) | growth (HT29 colon) | growth (SNB-75 CNS) | growth (SNB-19 CNS) | growth (U251 CNS) | growth (PC-3 prostate) | growth (SK-MEL-5 melanoma) | growth (UACC-62 melanoma) | growth (LOX IMVI melanoma) | growth (SK-MEL-28 melanoma) | growth (SK-MEL-2 melanoma) | growth (EKVX NSCLC) | growth (SN12C renal) | growth (UO-31 renal) | growth (TK-10 renal) | growth (ACHN renal) | growth (CAKI-1 renal) | growth (CCRF-CEM leukemia) | growth (HL-60(TB) leukemia) | growth (A498 renal) |
| --- | --- | --- | --- | --- | --- | --- | --- | --- | --- | --- | --- | --- | --- | --- | --- | --- | --- | --- | --- | --- |
| COC(=O)[C@@H](C)C[C@H](Cc1ccccc1)NC(=O)c1nc([C@@H](C[C@H](C(C)C)N(C)C(=O)[C@@H](NC(=O)[C@H]2CC(=O)CCN2C)C(C)C)OC(C)=O)sc1C(C)C | 8.84% (active) | -9.41% (active) | 15.7% | 21.2% | 12.1% | 24.3% | -14.3% (active) | 36.4% | 14.7% | 51.8% | 5.7% (active) | 30% | 17.5% | 29.6% | 46.5% | 21.9% | 34.6% | 9.87% (active) | – | – |
| CS(=O)(=O)CCN1CC2CCCC(C2)C1 | 99.5% | 96.7% | 94.1% | 99.8% | 101% | 90.1% | 104% | 102% | 104% | 105% | 105% | 102% | 98.2% | 96.9% | 96.4% | 97.7% | 97.1% | 97.2% | 81.4% | – |
| CC1CCCC(C[N+](C)(C)C)C1=O (stereo not drawn) | 108% | 105% | 95.2% | 96.6% | 105% | 93.6% | 99.5% | 90% | 50.2% | 108% | 117% | 110% | 92.5% | 73.5% | 106% | 97.5% | 103% | 95.2% | 104% | – |
| CC1(C)[C@H](O)[C@H](F)C[C@@]2(C)Oc3ccc(C(=O)Nc4ccc5c(c4)NC(=O)C54CCN(CCCCC#N)CC4)cc3C[C@H]12 | 45.7% | 16% | 46.8% | 32.2% | 10.6% | 24.4% | -60.7% (active) | -24.4% (active) | 7.04% (active) | 4.12% (active) | 28.8% | 82.1% | 69.9% | 31.5% | 59.1% | 43.1% | 56.5% | 13.8% | – | – |
| CN(C)CCCOc1ccc2c(c1)c(C(=O)C(=O)NCCO)cn2Cc1ccccc1 | 105% | 107% | 97.4% | 102% | 96.4% | 105% | 99.8% | 100% | 93% | 118% | 114% | 102% | 104% | 84% | 116% | 99.2% | 90.5% | 102% | – | 59.8% |
| CCC(CC)CC1(C)CC2(C)CCOC2OO1 (stereo not drawn) | 104% | 100% | 98.8% | 103% | 102% | 99.8% | 98.5% | 95.4% | 102% | 109% | 94.9% | 103% | 102% | 88.8% | 98% | 111% | 95.7% | 103% | – | 90.8% |
| CN1CC(CNC(=O)OCc2ccccc2)CC2c3cccc4c3c(cn4C)CC21 (stereo not drawn) | 8.29% (active) | 5.34% (active) | 20.6% | 57.8% | 13.6% | 40% | -97.8% (active) | 5.67% (active) | -37.4% (active) | -41.1% (active) | 47.2% | 71.8% | 45% | 32.5% | 53.9% | 39.7% | 52.9% | 45.7% | – | 57.6% |
| O=[N+]([O-])CC(c1ccccc1Cl)c1c(-c2ccccc2)[nH]c2ccccc12 (stereo not drawn) | 22.8% | 8.38% (active) | 6.44% (active) | 45.4% | 34.8% | 31.6% | 28.4% | 30.7% | 33.4% | 61.4% | 27.2% | 40.6% | 53.4% | 45.1% | 61.6% | 39.7% | 24.4% | 23.6% | 6.94% (active) | – |
| CCCC[C@H](NC(=O)[C@H]1CCCCN1C)C(=O)N(C)[C@H](C[C@@H](OC(C)=O)c1nc(C(=O)N[C@@H](Cc2ccccc2)C[C@H](C)C(=O)OCC)cs1)C(C)C | 20.4% | -16.4% (active) | 41.9% | 37.5% | 5.09% (active) | 17.5% | -26% (active) | 46.2% | 17.9% | 67.4% | 11.8% | 47.8% | 23.9% | 31.9% | -7.07% (active) | 13.5% | – | 8.81% (active) | -25.7% (active) | -11.9% (active) |
| CCOC(=S)S[C@H]1C[C@@H]2[C@H](CC[C@]3(C)C(=O)CC[C@@H]23)[C@@]2(C)CCC(=O)C=C12 | 101% | 111% | 93.1% | 99.5% | 102% | 106% | 103% | 94.3% | 97.9% | 104% | 116% | 102% | 93.9% | 97.3% | 100% | 109% | 99.6% | 107% | – | – |
| COC(=O)N[C@H]1CCc2c(Br)c(OC)c(OC)c(OC)c2-c2ccc(SC)c(=O)cc21 | 7.69% (active) | 12% | 29.1% | 28.2% | 21.4% | 21.7% | -44.6% (active) | 38.6% | 12.1% | 66.9% | 29.4% | 46% | 25.1% | 18.2% | 41.6% | 26.7% | 13.7% | 3.65% (active) | -43.7% (active) | – |
| CC12CCC3C(CCC4Cc5[nH]c6ccccc6c5CC43C)C1CCC2O (stereo not drawn) | 33.2% | 10.7% | 31.7% | 28% | 20.1% | 34.5% | 2.53% (active) | 31.8% | 13.4% | 54.8% | 67.2% | 56.8% | 42.8% | 56.9% | 57.3% | 48.3% | 45.1% | 8.61% (active) | -32.9% (active) | – |
| C[C@@]12CC=C3c4nc(Nc5cccc(O)c5)sc4CC[C@]3(C)[C@H]1CC[C@]1(C)C(=O)CC[C@@H]21 | -47.9% (active) | -29% (active) | 37.3% | 57.9% | 18.8% | 28.1% | 64.8% | 28.8% | -52.7% (active) | 41.2% | 29.1% | 71.4% | 46.5% | 22.2% | 10.2% | 5.12% (active) | 37.1% | 13% | 46% | – |
| CN1C(=O)C23CC4(C56CC78SSC(CO)(C(=O)N7C5Nc5ccccc56)N(C)C8=O)c5ccccc5NC4N2C(=O)C1(CO)SS3 (stereo not drawn) | -82.3% (active) | -77.3% (active) | -100% (active) | -98.3% (active) | -100% (active) | -99.5% (active) | -95% (active) | -95.6% (active) | -93.6% (active) | -90.6% (active) | -84.6% (active) | -62.3% (active) | -100% (active) | -100% (active) | -90.2% (active) | -100% (active) | -98.7% (active) | -11.2% (active) | – | -98.9% (active) |
